Assay outcomes from PubChem.
ZTA DNA inh = counter-screen for EBNA-1 inhibitors: inhibitors of Epstein-Barr virus ZTA; ZTA-DNA binding, fluorescence polarization; inhibition, % at 11 µM; P03206; actives 0.15% (n = 320,000); in the data active = inhibition above about 33%
Target sequence (P03206 whole entry, looked up): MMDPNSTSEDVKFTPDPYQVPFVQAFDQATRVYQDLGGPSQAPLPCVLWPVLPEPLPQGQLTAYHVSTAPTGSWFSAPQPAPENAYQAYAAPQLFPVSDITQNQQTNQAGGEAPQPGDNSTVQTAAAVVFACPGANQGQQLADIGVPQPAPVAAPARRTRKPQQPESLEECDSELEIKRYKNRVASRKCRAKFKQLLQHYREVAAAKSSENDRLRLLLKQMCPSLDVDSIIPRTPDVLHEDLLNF
EBV gp42 inh = inhibitors of Epstein-Barr virus glycoprotein 42; Q1HVG2; Fluorescence polarization binding assay, mP read-out; inhibition, % (tested at 21.74 µM); actives 0.42% (n = 220,000); AID 1085; in the data active = inhibition above about 50%
Target sequence (Q1HVG2 whole entry, looked up): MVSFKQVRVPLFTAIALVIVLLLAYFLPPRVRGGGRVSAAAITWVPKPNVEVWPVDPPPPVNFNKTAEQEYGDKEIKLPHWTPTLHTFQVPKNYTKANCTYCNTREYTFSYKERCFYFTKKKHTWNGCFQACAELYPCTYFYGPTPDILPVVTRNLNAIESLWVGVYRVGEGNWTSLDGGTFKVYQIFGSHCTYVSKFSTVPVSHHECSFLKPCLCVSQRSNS
EBNA-1 inh = blocks EBNA-1 binding to DNA. EBNA-1 DNA binding, fluorescence polarization. inhibition, % at 14.8 µM. actives 0.34% (n = 300,000). AID 1950; in the data active = inhibition above about 28%
MEX-5 binding = C. elegans MEX-5 TCR-2 RNA binding activity | activity score (negative = inhibition of binding), % at 10 µM | MEX-5/FITC-TCR2 RNA binding, fluorescence polarization; hits give low values | actives 0.38% (n = 300,000) | Q9XUB2;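 active = inhibition past about -25% in most replicates, and total fluorescence under double the plate's negative control median, limit read from the data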;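 note: 0% = DMSO and -100% = 5 µM competing unlabeled TCR2 RNA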
EBNA-1 inh conf = EBNA-1 (EBV) inhibition, confirmation | Recombinant EBNA-1 DBD, Cy5-DNA fluorescence polarization | AID 2292 | actives 35% (n = 830) | inhibition, % at 14.8 µM | shares compounds with EBNA-1 inh;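 active = mean inhibition across replicates above a set limit taken from the earlier primary screen, cut at about 28% in these data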;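 note: plate controls were EBNA-1 protein with DMSO for no effect and wells lacking EBNA-1 for full effect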
ZTA counter trip = counter-screen for EBNA-1 inhibitors: Epstein-Barr virus ZTA inhibitors, triplicate | shares compounds with EBNA-1 inh | Zta-ZRE DNA binding, Cy5 fluorescence polarization | inhibition, % at 11.1 µM | 830 tested, under 10 active | AID 2328;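 active = mean inhibition over triplicates above a set limit taken from the primary EBNA-1 screen, cut at about 37% in these data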;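 note: purified full length Zta protein with Cy5 labeled ZRE DNA probe; 0% = Zta with DMSO and 100% = wells lacking Zta protein; inhibitors lower polarization by freeing the labeled DNA probe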
Active calls of the source: *; ? = inconclusive; . = not tested or not shown. A selection: hits, their analogues and other compounds. The true share with any hit is near 1%.

SMILES	ZTA DNA inh	EBV gp42 inh	EBNA-1 inh	MEX-5 binding	EBNA-1 inh conf	ZTA counter trip
CSc1nc2ccc(NC(=O)c3ccc(Cl)s3)cc2s1	-6	-13	38*	.	34*	3
CCNC(=S)N/N=C1\C(=O)c2cccc3cccc1c23	4	3	-6	1	.	.
Cc1ccccc1OCCNC(=O)/C=C/c1ccc([N+](=O)[O-])cc1	15	2	3	0	.	.
CC(=O)c1ccc(OCCNS(=O)(=O)c2ccc(-n3cnnn3)cc2)cc1	-3	.	-1	3	.	.
CC(=O)Nc1ccc(NC(=O)CSc2ccc(-c3cccs3)nn2)cc1	3	-1	41*	-2	38*	1
CCc1ccc(NC(=O)CCC(=O)Nc2nnc(C(C)C)s2)cc1	-2	.	40*	2	10	-3
COc1ccc(CNC(=S)N2CCN(S(=O)(=O)c3cccc(F)c3)CC2)cc1	2	-16	40*	0	73*	7
Cc1ccc2oc(-c3cccc(NC(=O)Cc4cccs4)c3)nc2c1	7	-5	34*	1	14	-3
N#Cc1ccsc1NC(=O)COC(=O)c1ccc(NC(N)=O)cc1	5	10	-12	-3	.	.
Cc1ccc(C(=O)NC(=S)Nc2ccc3[nH]c(=O)[nH]c3c2)cc1	33	-7	43*	-1	34*	12
CCCSc1nnc(N2C(=O)C(O)=C(C(=O)c3ccco3)C2c2ccccc2F)s1 (stereo not given)	6	.	4	?	.	.
CCOC(=O)N1CCN(CC(O)COc2ccccc2[N+](=O)[O-])CC1 (stereo not given)	-6	.	-9	0	.	.
O=C(Nc1ccc(NC(=O)c2ccccc2O)cc1)Nc1ccc(F)cc1F	-8	-28	38*	-3	10	-9
COc1ccc(-c2ccc(C#N)c(SCC(=O)OCc3ccccc3)n2)cc1OC	-10	-13	-5	0	.	.
COCCOC(=O)c1c(NC(=O)CNc2ccc(C)c(F)c2)sc(C(N)=O)c1C	-3	-14	42*	2	14	14
Cc1ccc2oc(-c3ccc(C)c(NC(=O)Cc4cccs4)c3)nc2c1	-3	-6	-6	-3	.	.
Cc1nn(Cc2ccccc2)c(C)c1NC(=O)c1cc(-c2ccc3c(c2)OCO3)on1	-13	-13	42*	0	43*	4
C=CCN(c1ccccc1)S(=O)(=O)c1cccc(C(=O)Nc2cccc(C)n2)c1	-13	.	-6	0	.	.
Cc1ccc(NC(=O)CN2C(=O)N/C(=C/c3cccn3-c3ccc(C(=O)O)cc3)C2=O)cc1	23	50	37*	.	16	40*
COc1ccc(CN(C(=O)c2snc(C(N)=O)c2N)C(C(=O)NC2CCCC2)c2ccc(OC)cc2)cc1 (stereo not given)	-5	.	-4	1	.	.
O=S1(=O)N=C(N(CCO)/N=C/c2ccc(Br)cc2)c2ccccc21	-7	.	32*	0	22	9
Cc1cc2cc(CNC(=O)c3ccc(S(=O)(=O)N4CCCCC4)cc3)ccc2n1C	11	18	23	1	.	.
O=C(Nc1ccc2oc(-c3ccc4ccccc4c3)nc2c1)c1ccc2c(c1)OCCO2	12	-19	31*	1	25	9
O=C(c1cc(F)c(F)cc1Cl)N1CCN(CCc2ccccc2)CC1	-4	.	9	3	.	.
CCOC(=O)CCNC(=O)N1CCC(CCOc2ccccc2)(C(=O)OCC)CC1	-6	.	-1	2	.	.
SMILES	ZTA DNA inh	EBV gp42 inh	EBNA-1 inh	MEX-5 binding	EBNA-1 inh conf	ZTA counter trip
COCCn1c(Cc2ccccc2)nnc1SCC(=O)NC(C)(C)C	-8	-11	-5	1	.	.
Cc1ccc(NC(=O)CSc2ccc(-c3ccc4c(c3)OCO4)nn2)cc1F	-10	-9	52*	-1	68*	1
CCC(=O)Nc1cccc(NC(=S)NC(=O)c2cc3ccccc3o2)c1	2	-17	31*	-1	12	16
CCCC(=O)Nc1ccc2nc(SCC(=O)Nc3ccc(N4CCOCC4)c(Cl)c3)sc2c1	16	-46	67*	-1	71*	4
O=C(CCc1nc2sc3c(c2c(=O)[nH]1)CCCC3)Nc1ccccc1Cl	7	.	39*	-5	8	-2
COc1cccc(N2CC(O)=C(c3nc4ccccc4c(=O)[nH]3)C2=N)c1	-17	-6	67*	0	125*	1
O=C(NCCc1ccc(F)cc1)c1coc(=O)c(Br)c1	-4	.	8	-3	.	.
O=C(NCCc1c[nH]c2ccccc12)C1CCC(Cn2c(=S)[nH]c3ccccc3c2=O)CC1 (stereo not given)	15	0	28*	-3	7	-5
COc1ccc(C(=O)Nc2ccccc2-c2nnn(CC(=O)NCc3ccco3)n2)cc1	2	-18	54*	1	15	6
Cc1ccc2nc(-c3cccnc3SCC(=O)N3c4ccccc4CC3C)[nH]c2c1 (stereo not given)	8	-31	28*	2	30*	-6
CCn1c(=O)c(C(=O)NCc2ccc(OC)c(OC)c2)c(O)c2ccccc21	-1	-3	30*	2	-2	1
CN=Cc1nc(-c2ccccc2)oc1O	0	-3	-8	6	.	.
NC(=S)N/N=C/c1ccc(/C=N/NC(N)=S)cc1	6	-3	68*	-2	34*	4
O=C(Nc1cccc(C(F)(F)F)c1)c1ccc2nc(-c3ccco3)c(-c3ccco3)nc2c1	-21	-7	68*	1	4	8
COc1ccc(NC(=O)c2ccc(OC(=S)N(C)c3ccc(OC)cc3)cc2)cc1	13	-28	34*	-1	19	8
Cn1c(CNC(=O)c2ccc(Cl)c(Cl)c2)nnc1SCC(=O)Nc1sc2c(c1C#N)CCCC2	9	-3	31*	2	39*	-8
O=c1oc2c(O)c(O)cc3c(=O)oc4c(O)c(O)cc1c4c23	26	86*	39*	.	47*	37*
COc1cc(/C=C/C(=O)NCC2CCCCC2)cc(OC)c1OC	3	.	5	2	.	.
Cc1ccc(CN2CC(C(=O)NCC(=O)Nc3c(C)cccc3C)CC2=O)cc1 (stereo not given)	-22	.	-9	0	.	.
c1ccc(-c2csc3ncnc(N4CCN(Cc5ccc6c(c5)OCO6)CC4)c23)cc1	-2	.	-9	0	.	.
COc1ccc(C(=O)Nc2ccc3c(c2)C(=O)NC3=O)cc1	10	.	33*	-2	26	5
COc1ccc2[nH]c(=O)c(CN(CCc3ccccc3)C(C)=O)cc2c1	-3	-15	-12	-1	.	.
O=C(Nc1cccc(C(F)(F)F)c1)c1cc[n+]([O-])cc1	-3	.	-5	2	.	.
CSc1cccc(NC(=O)NCc2cccc(CNC(=O)Nc3cccc(SC)c3)c2)c1	7	-13	34*	1	41*	3
CCC1CCCCN1C(=O)c1ccc2nc(Cc3ccc(OC)cc3)oc2c1 (stereo not given)	4	.	7	.	.	.
